From PubChem BioAssay (NCATS)
Results filed as inconclusive are left out. Where a call stands in place of a potency, no number is given. Calls of active or inactive are those of the source. Calls follow the shape of the dose curve; as a rule, active = well fitted curve in the direction sought with a large enough effect; inconclusive = small, poorly fitted or top-dose-only effect, or another doubt; inactive = no such curve, though single readings can be large; an effect the other way counts as inactive or inconclusive.

Key:
[1] = qHTS for compounds that reverse cellular toxicity of Amyloid beta (A-beta) peptide in yeast: LOPAC Validation Assay (AID 720559)
Procedure, shortened: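 Medium dispensed, compounds pinned, A-beta yeast suspension added; plates held at 30 C for 48 hr; absorbance measured at 600 nm to gauge growth; values scaled between DMSO and FeCl3/clioquinol (equimolar) controls.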

[2] = qHTS for Activators of Parkin Expression: LOPAC Validation Assay (NLuc Reporter) (AID 720572)
Procedure, shortened: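 Parkin promoter-driven FLuc/NLuc neuronal reporter cells; 24 h plating, 7-pt dose response, 24 h at 37 C/5% CO2; FLuc then NanoLuc reagent, 10 min each, luminescence; DMSO/positive control normalized.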

[3] = qHTS for Activators of Parkin Expression: LOPAC Validation Assay (FLuc Reporter) (AID 720573)
Procedure, shortened: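 Cells seeded, 24 h; compounds pinned, 7-pt dose response; 24 h at 37 C/5% CO2; volume reduced; FLuc reagent 10 min RT; luminescence read. Normalization: DMSO = 0, positive control = 100%.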

Compound	outcome [1]	Potency [2]	Potency [3]
CC(C)[C@@H]1CC[C@@H](C)C[C@@H]1P(=O)(c1ccccc1)c1ccccc1	inactive	inactive	inactive
Nc1nc2[nH]c(=O)cnc2c(=O)[nH]1	inactive	inactive	
CC(=O)[C@H]1CCC2C3CC=C4C[C@@H](OS(=O)(=O)O)CC[C@]4(C)C3CC[C@@]21C (some centres undefined)	inactive	inactive	inactive
NC(N)=[N+]1CCc2ccccc2C1	inactive	inactive	
COc1ccccc1N1CCN(CCCCN2C(=O)c3ccccc3C2=O)CC1	inactive	inactive	
O=C(O)CCC(=O)N1CCCC1C(=O)O (centres undefined)	inactive	inactive	inactive
C[C@]12C=CC(=O)C=C1CC[C@@H]1C2=CC[C@]2(C)[C@@H](C(=O)CN3CCN(c4cc(N5CCCC5)nc(N5CCCC5)n4)CC3)CC[C@@H]12	inactive	inactive	inactive
O=c1[nH]c(=O)c2nc3ccccc3nc2[nH]1	inactive	inactive	inactive
COc1cc([C@@H]2c3cc4c(cc3[C@H](O)C3COC(=O)[C@@H]32)OCO4)cc(OC)c1OC (some centres undefined)	inactive	inactive	inactive
CCCCCCCC/C=C\CCCCCCCC(=O)NCCc1ccc(O)c(O)c1			inactive
Nc1nc2ccc(Cl)cc2c2nc(-c3ccco3)nn12	inactive		inactive
COc1ccc(-c2ccc(N)[n+](CCCC(=O)O)n2)cc1		inactive	inactive
CC(C)(C)NCC(O)COc1cccc2[nH]c(=O)[nH]c12 (centres undefined)	inactive	inactive	inactive
c1ccc2c(c1)CC(N1CCN(c3cccc4c3OCCO4)CC1)C2	inactive	inactive	inactive
O=c1[nH]c2cc(Cl)ccc2c(O)c1-c1ccc(Oc2ccccc2)cc1		inactive	inactive
C[C@](Cc1ccc(O)c(O)c1)(NN)C(=O)O		inactive	inactive
C=C(C)C1CC=C(C(=O)O)CC1 (centres undefined)	inactive	inactive	inactive
CCCCCCCCCC[Si](C)(C)CCC(=O)NC(Cc1ccc(C)cc1)c1ccccc1 (centres undefined)	inactive	inactive	inactive
O=S(=O)(c1cccc2c(Cl)cccc12)N1CCCNCC1	inactive	inactive	inactive
O=C(O)C1CCCNC1 (centres undefined)	inactive		inactive
Nc1ncnc2c1nc(Sc1ccc(Cl)cc1)n2[C@H]1OC2COP(=O)(O)O[C@@H]2C1O (some centres undefined)	inactive		inactive
N[C@@H](Cc1c[nH]c2ccccc12)C(=O)O		inactive	inactive

Compound	outcome [1]	Potency [2]	Potency [3]
Nn1nnc2ccccc21		inactive	inactive
CSC(=N)N	inactive		inactive
COc1ccc2c(c1)c(CC(=O)O)c(C)n2Cc1ccc(Cl)cc1	inactive		inactive
O=C1OC(=O)C2C3CCC(O3)C12 (centres undefined)	inactive		inactive
[Li+]	inactive		inactive
Cc1nc2c(OCc3ccccc3)cccn2c1CC#N	inactive		inactive
CC(C)C[C@H](NC(=O)[C@H](O)[C@H](N)Cc1ccccc1)C(=O)O		inactive	inactive
O=C(O)C1CCNCC1	inactive		inactive
N=C(N)c1ccccc1	inactive		inactive
Nc1ncnc2c1c(-c1ccc(Oc3ccccc3)cc1)cn2C1CCCC1	inactive	inactive	inactive
Cn1ccnc1	inactive	inactive	inactive
NC(N)=NC(N)=Nc1ccccc1	inactive	inactive	inactive
NC(Cc1cccc(-c2ccccc2CP(=O)(O)O)c1)C(=O)O (centres undefined)	inactive	inactive	inactive
NC1(C(=O)O)CCCCC1	inactive	inactive	inactive
O=c1cc(-c2ccccc2)[nH]c2nc(Cl)ccc12	inactive	inactive	inactive
CC(C)(C)c1ccc(/C=C/C(=O)Nc2ccc3c(c2)OCCO3)cc1	inactive	inactive	inactive
Cc1nc(N=Nc2cc(S(=O)(=O)O)c3cc([N+](=O)[O-])cc(S(=O)(=O)O)c3c2)c(COP(=O)(O)O)c(C=O)c1O	inactive	inactive	inactive
OC1(c2ccc(Cl)cc2)CCN(Cc2c[nH]c3ccccc23)CC1	inactive		inactive
C=C1C[C@@]23CC[C@H]4[C@@](C)(CCC[C@@]4(C)C(=O)OC4OC(CO)C(O)C(O)C4O)[C@@H]2CC[C@]1(OC1OC(CO)C(O)C(O)C1OC1OC(CO)C(O)C(O)C1O)C3 (some centres undefined)		inactive	inactive
Oc1cc(O)c2c(c1)O[C@H](c1ccc(O)c(O)c1)[C@@H](O)C2			inactive
COc1ccc(C(=O)NCc2cccnc2)cc1C(=O)NCc1cccnc1	inactive	inactive	inactive
